Several values for one entry are separate records, joined by “and”; a condition that tells them apart may be missing. Equal values may be shown once. Out of some 48,000 compounds screened, about 1,200 (2.5%) were called active. Roughly 2% stayed inconclusive and do not appear here.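 Rule for the calls: active = activation of at least 60% and not above a set upper limit (about 1 call in 100 departs from these limits); inconclusive = activation of 40% to 60%, or above that upper limit; inactive = activation under 40%.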 Only a selection was taken, and actives are over-represented in it overall. Some structures have more than one record in an assay (separate samples or runs), and their calls can disagree.

The assay deals with Probable G-protein coupled receptor 32 (Homo sapiens) (UniProt O75388). The experiment in a line: qHTS for Agonists of Human Resolvin D1 Receptor DRV1. Note: 0% is about no effect. Conditions: CHO-K1 GPR32 beta-arrestin PathHunter luminescence, 90 min; at 76.9 µM; stronger effect = higher value; zero percent set by DMSO-only wells. In short, it runs like this: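 Agonism was scored as beta-arrestin recruitment to ProLink-fused GPR32 in stably transfected CHO-K1 cells, giving a chemiluminescent beta-Gal signal; compounds were incubated 90 min at 37 °C.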
Probable G-protein coupled receptor 32 (Homo sapiens), sequence (O75388 whole entry, looked up, the tested form may be a part): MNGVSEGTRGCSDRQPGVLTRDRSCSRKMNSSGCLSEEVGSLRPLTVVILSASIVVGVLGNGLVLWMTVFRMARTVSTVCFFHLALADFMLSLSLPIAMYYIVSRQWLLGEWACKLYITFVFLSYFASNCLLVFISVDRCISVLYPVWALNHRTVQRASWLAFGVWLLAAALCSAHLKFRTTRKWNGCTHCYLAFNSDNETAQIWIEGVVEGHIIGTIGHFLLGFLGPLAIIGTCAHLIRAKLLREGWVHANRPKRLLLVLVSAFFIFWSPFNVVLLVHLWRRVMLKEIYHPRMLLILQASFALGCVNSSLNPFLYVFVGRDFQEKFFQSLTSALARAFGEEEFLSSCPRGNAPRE
(In general: In qHTS, concentration-response curves come from the screen itself.)
As to `C=Cc1ccc(Cn2c(C(=O)OC)cc3sc(C)cc32)cc1`, the activation was -21.6% (inactive).

For `O=C(CSc1ncc(-c2ccccc2)[nH]1)Nc1ccc(F)cc1F`, the activation was -23.6% (inactive).

Take `Cc1ccc(Cl)cc1N1CCN(S(=O)(=O)c2cc3[nH]c(=O)c(=O)[nH]c3cc2C)CC1`: the activation was 97% (active).

As to `Cc1ccc(NC(=O)Cn2c(=O)n(-c3ccccc3)c(=O)c3c4c(sc32)CCCC4)cc1`, the activation is -1.44% (inactive).

On to `COc1ccc(OCCCn2c(C3CC(=O)N(c4ccc(F)cc4)C3)nc3ccccc32)cc1` (stereo unspecified), for which the activation is 1.68% (inactive).

Turning to `O=C(CSc1n[nH]c(-c2ccccc2)n1)N1CCCCC1`, the activation was 7.63% (inactive).

Regarding `COc1cccc(NC(=O)c2csnn2)c1`, the activation is 10.9% (inactive).

`COc1ccc(NC(=O)CSc2nc3ccccc3n2CC(=O)N2CCCCC2C)cc1` (stereo unspecified): the activation was -15.6% (inactive).

Consider `CCOC(=O)c1c(NC(=O)/C(C#N)=C/c2ccccc2)sc2c1CCC2`, for which the activation was 13.3% (inactive).

As to `COc1ccccc1N1CCN(CCCNC(=O)c2cnn(-c3ccccc3Cl)c2C2CCN(C(=O)OC(C)(C)C)CC2)CC1`, the activation is -18.9% (inactive).

On to `COc1cccc(NC(=O)CSc2cc(=O)n(C)c3ccc(Cl)cc23)c1`, for which the activation was 66.2% (active).

With `CCc1nn(CCCN2CCN(c3cccc(Cl)c3)CC2)c(=O)n1CCOc1ccccc1`, the activation is 89.4% (active).

Regarding `CCOC(=O)c1c(C)[nH]c(CCC(=O)NCCCN2CCN(c3cccc(Cl)c3)CC2)c1C`, the activation was 3.48% (inactive).

For the molecule `CN1CCC[C@@H]1CCO[C@](C)(c1ccccc1)c1ccc(Cl)cc1`, the activation is 68.2% (active).

In the case of `CCOCCn1ccc2c(OCC(=O)NCc3ccc(C)cc3)cccc2c1=O`, the activation was -7.09% (inactive).

Consider `Cc1ccc(C)c(N2CCN(C(=O)Cc3c(C(=O)O)c(C)cn3C)CC2)c1`, for which the activation was -4.29% (inactive).

`COC(=O)c1c(NC(=O)CCCOc2ccccc2)sc2c1CCC(C)C2` (stereo unspecified): the activation was 7.01% (inactive).

As to `COc1ccc(NC(=O)CSc2nc3ccccc3[nH]2)cc1`, the activation is -10% (inactive).

Turning to `CC(C)(C)C1CCc2c(sc(NC(=O)c3ccccc3F)c2C(=O)N2CCCCC2)C1` (stereo unspecified), the activation was -35.6% (inactive).

As to `COc1ccc(CCC(=O)NCc2ccc3c(c2)CCN3C(=O)c2ccc(F)cc2)cc1`, the activation is -17.6% (inactive).

Turning to `COc1cccc(C(=O)NC2(C(F)(F)F)C(=O)Nc3c2c(=O)[nH]c(=O)n3-c2ccc(C)cc2)c1` (stereo unspecified), the activation was -5.74% (inactive).

For the molecule `O=C(Nc1nnc(S(=O)(=O)N2CCCCCC2)s1)c1cccc(Br)c1`, the activation was 115% (active).

Regarding `Cc1cc2nc(NC(=O)c3ccc(S(=O)(=O)N4CCOCC4)cc3)sc2cc1C`, the activation was -4.68% (inactive).

Regarding `CC1CCCN(Cc2c(O)ccc3c(=O)c(Oc4ccc(C(C)(C)C)cc4)c(C(F)(F)F)oc23)C1` (stereo unspecified), the activation was 64.7% (active).

For `CCCC(C(=O)OCCN(CC)CC)(c1ccccc1)c1ccccc1`, the activation was 60.2% (active) and -17.3% (inactive).

Take `O=C(CSc1ncc(CO)n1Cc1ccc(Cl)cc1)NCc1ccc(F)cc1`: the activation was 39.5% (inactive).

Regarding `CCCS(=O)(=O)N1CCC(n2c(C(F)(F)F)nc3cccnc32)CC1`, the activation was -3.95% (inactive).

In the case of `CC(C)C(=O)Nc1nc2c(s1)CC(C(C)(C)C)CC2` (stereo unspecified), the activation is 63.2% (active).

For the molecule `COC(=O)c1ccc(Cn2c(SCC(=O)N(C)c3ccccc3)nc3ccccc32)cc1`, the activation was -14.8% (inactive).

As to `Cc1ccc(O)c(NC(=O)CCS(=O)(=O)c2nc(-c3ccc4c(c3)OCO4)cc(C(F)(F)F)n2)c1`, the activation was -25.7% (inactive).

`Cc1ccc(Cl)cc1N(C)C(=O)C1CCCN(c2ncnc3onc(-c4ccc(F)cc4)c23)C1` (stereo unspecified): the activation is -22% (inactive).

Consider `CCc1ccc(NC(=O)Cn2c(=O)n(CCC(=O)NCc3ccc4c(c3)OCO4)c(=O)c3ccccc32)cc1`, for which the activation is -4.89% (inactive).

Take `O=C1N(Cc2ccccc2)c2ccc(Cl)cc2C1(O)c1c[nH]c2ccccc12` (stereo unspecified): the activation was 116% (active).

As for `CCOc1ccc(C2CC(=O)c3c([nH]c(C(=O)OCc4ccccc4)c3C)C2)cc1` (stereo unspecified), the activation was 49.1% (inactive).

For `COc1ccc(Cl)cc1N(C)C(=O)c1cc2c(=O)oc3ccc(C)cc3c2s1`, the activation was 29.1% (inactive).

In the case of `Cc1ccc(C(=O)Nc2ccccc2F)cc1S(=O)(=O)N1CCOCC1`, the activation was 2.32% (inactive).

Consider `Oc1c(C(c2ccccc2Cl)N2CCOCC2)sc2nc(-c3ccco3)nn12` (stereo unspecified), for which the activation was -11.9% (inactive).

With `Cc1ccc(Oc2c(C(F)(F)F)oc3c(CN4CCCCC4)c(O)ccc3c2=O)cc1`, the activation was -34.2% (inactive).

As for `O=C(c1cnn(-c2ccc(F)cc2)c1-n1cccc1)N1CCN(c2ccc(F)cc2)CC1`, the activation was 19% (inactive).

On to `O=C(Nc1ccccc1Br)c1cc(CN2CCCC2)on1`, for which the activation was -9.24% (inactive).

In the case of `O=C(CN1c2ccccc2S(=O)(=O)c2ccccc21)Nc1cccc(C(F)(F)F)c1`, the activation was 1.8% (inactive).

As to `CCOC(=O)c1ccc(NC(=O)c2nc(SCc3ccc(F)cc3)ncc2Cl)cc1`, the activation was -27.7% (inactive).

With `COc1ccc(CCC(=O)NCCc2csc(-c3ccc(Cl)cc3)n2)cc1`, the activation was 65.3% (active).

Regarding `O=C(NCCc1ccccc1)c1ccc2c(c1)N(Cc1ccc(F)cc1)C(=O)c1ccccc1S2(=O)=O`, the activation is -31.8% (inactive).

For `OCc1cnc(SCc2ccc(F)cc2)n1Cc1ccc(F)cc1`, the activation is 109% (active).

With `COc1cccc(Cn2c(SCc3ccc(C(=O)N4CCCCC4)cc3)nc3ccncc32)c1`, the activation is 30.7% (inactive).

In the case of `CCCOC(=O)c1c(NC(=O)c2cc3nc(-c4ccc(OC)cc4)cc(C(F)(F)F)n3n2)sc2c1CCCC2`, the activation is 16% (inactive).

Regarding `CCOC(=O)c1ccc(N2C(=O)c3n[nH]c(C)c3C2c2ccc(O)c(OC)c2)cc1` (stereo unspecified), the activation is 21.2% (inactive).

As to `Cc1ccc(-c2cnc(NCc3ccc(C(C)C)cc3)n2C)cc1`, the activation is -44.5% (inactive).

On to `Cc1cccc(Nc2cc(C)nc(-n3nc(C)cc3C)n2)c1`, for which the activation is -20.8% (inactive).

`COc1ccccc1CNc1nccn(-c2ccc(F)cc2)c1=O`: the activation was 30.2% (inactive).

Turning to `O=C(Nc1cccc(-c2nc3ccccc3o2)c1)c1cccc(Br)c1`, the activation is -18.9% (inactive).

`COCCCNC(=O)C1CCC(CNS(=O)(=O)c2ccc(OC)cc2)CC1` (stereo unspecified): the activation was -7.55% (inactive).

`Cc1cc(C)cc(OCC(=O)Nc2nc(-c3ccc(F)cc3)ns2)c1`: the activation was 4.54% (inactive).

With `Cc1cccc(NC(=O)C2CCCN2S(=O)(=O)c2cccc3nsnc23)c1C` (stereo unspecified), the activation was 8.79% (inactive).

`COc1ccc2c(c1)c(N1CCCC1=O)c(C(=O)Nc1ccc(OC)c(Cl)c1)n2C`: the activation was 3.27% (inactive).

Values taken from PubChem BioAssay AID1346428 (National Center for Advancing Translational Sciences (NCATS), 2018).
